Compound activity deposited in PubChem by several laboratories.
PostGolgi ctrl: growth inhibition of yeast control strain, primary screen, counter-screen for post-Golgi transport modulator project; efflux-deficient yeast background strain, growth absorbance A615, 16 h; inhibition, % at 10 µM; 98,000 tested, 5% active
CYP2C9 act: human CYP2C9 activators, primary screen, biochemical, luminescence. recombinant CYP2C9, luciferin-H conversion; stronger effect = higher value; factor 1 = untreated enzyme, 0 = blocked. activation factor at 5 µM. Cytochrome P450 2C9 (Homo sapiens), P11712. 96,000 tested, 1.4% active;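 active means activation factor of 2 or more for CYP2C9 at a 5 µM dose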;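 further: 0 = sulfaphenazole-blocked wells and 1 = vehicle-only wells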
Target sequence (P11712 whole entry, looked up): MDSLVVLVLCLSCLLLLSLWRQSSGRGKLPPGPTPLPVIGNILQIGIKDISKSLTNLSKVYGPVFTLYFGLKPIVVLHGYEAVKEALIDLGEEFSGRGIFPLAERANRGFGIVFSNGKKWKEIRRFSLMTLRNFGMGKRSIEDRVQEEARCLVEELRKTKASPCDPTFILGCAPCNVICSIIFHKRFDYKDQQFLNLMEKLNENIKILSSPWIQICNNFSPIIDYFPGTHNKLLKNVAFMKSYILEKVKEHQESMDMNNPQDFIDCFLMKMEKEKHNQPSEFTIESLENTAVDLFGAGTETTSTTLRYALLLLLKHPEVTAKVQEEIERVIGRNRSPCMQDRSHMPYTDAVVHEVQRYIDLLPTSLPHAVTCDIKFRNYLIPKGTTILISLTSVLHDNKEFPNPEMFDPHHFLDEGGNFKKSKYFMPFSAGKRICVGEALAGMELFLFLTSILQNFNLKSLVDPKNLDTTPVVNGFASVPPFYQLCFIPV
PostGolgi yeast: phenotypic screen on post-Golgi transport, primary screen; post-Golgi transport phenotypic cell assay; inhibition, % at 10 µM; 98,000 tested, 0.9% active;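 further: yeast cells grown in 1536-well plates; yeast grown about 18 h at 30C before absorbance read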
CYP2C19 act: human CYP2C19 activators, primary screen, biochemical, luminescence; 96,000 tested, under 10 active; Cytochrome P450 2C19 (Homo sapiens), P33261; activation factor at 5 µM; AID 1025, 2008; recombinant CYP2C19, luciferin-H EGE luminescence; stronger effect = higher value; 0 = fully inhibited enzyme, 1 = untreated enzyme;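 active means activation factor of at least 2 at 5 µM in the primary screen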;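 further: 0 = wells with 2.5 mM tranylcypromine and 1 = vehicle-only wells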
CYP2C19 inh: blockers of cytochrome P450 2C19 activity – biochemical, luminescence, ADME assay, primary screen; P33261; CYP2C19 Supersomes, luciferin-H EGE luminescence, 30 min; inhibition, % at 5 µM; 96,000 tested, 21% active; AID 778, 2007;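 active means CYP2C19 inhibition above a set limit at 5 µM in the primary screen, cut at about 50% in these data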;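 further: plate controls were negative control wells for no effect and 2.5 mM tranylcypromine positive control for full effect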
CYP2C9 inhib: blockers of cytochrome P450 2C9 activity – biochemical, luminescence, ADME assay, primary screen. 96,000 tested, 20% active. inhibition, % at 5 µM. CYP2C9 Supersomes, luciferin-H conversion. P11712;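 active means blocking of liver enzyme CYP2C9 beyond about 50% at 5 µM, limit read from the data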
* marks the source's active call; other numbers are inactive results; / = no result shown. Compounds with a hit are over-represented: about 32% of the library has one in this group of screens. Unless noted, no stated cut-off is given here; in the data, active means inhibition above about 30%; inactive means the rest.

SMILES	PostGolgi ctrl	CYP2C9 act	PostGolgi yeast	CYP2C19 act	CYP2C19 inh	CYP2C9 inhib
Cc1cccc(N(C)C(=O)COc2cc(=O)n(C)c3ccccc23)c1	6.7	1	-12.8	0.7	26.1	3.4
O=C(c1ccccc1)N1CCN(CC#CC2(O)CCCCC2)CC1	5.0	1.2	10.7	1.1	-9.5	-16.8
COc1ccccc1CCNC(=O)c1ccc(C)o1	4.7	1.1	7.7	0.3	68.5*	-11.4
Cc1ccc(-c2nnc3n2N=C(c2ccccc2Br)CS3)cc1	19.2	0.6	2.6	0.6	41.1	43.0
Cc1cc(N2CCOCC2)nc(NCc2ccccc2)n1	-3.8	1	0.3	0.3	73.8*	-2.4
CCOc1ccccc1C1C(C#N)=C(N)Oc2cc(C)n(C)c(=O)c21 (centres undefined)	-1.9	1	1.4	1	3.7	-3.2
COc1ccc(OCC(=O)Nc2ncc3c(n2)CC(C)(C)CC3=O)cc1	7.1	1	0.2	1	-1.0	1.6
OCCCc1nc2ccccc2n1CCOc1ccccc1	-2.4	0.6	-10.7	0.2	84.1*	42.1
CSCCC1NC(=O)N(CC(=O)Nc2cccc3ccccc23)C1=O (centres undefined)	16.2	1.3	-0.9	0.9	9.5	-31.5
COc1ccc(-c2nc(C#N)c(NC(C)C)o2)cc1	10.2	1	-2.3	0.1	85.9*	-1.2
COc1ccc2[nH]cc(C(O)CN3CCC(C(N)=O)CC3)c2c1 (centres undefined)	18.3	1	-2.2	1.1	-7.8	2.2
CCOC(=O)CSc1nnc(CNC(=O)c2cc(OC)c(OC)c(OC)c2)n1C	-9.5	1.1	-1.5	1.2	-15.7	-7.8
Cc1ccc(C(c2nnnn2CCC(C)C)N2CCN(C)CC2)cc1 (centres undefined)	9.9	0.9	7.8	0.9	12.9	11.9
Cc1cc(-n2c(C)cc(C(=O)CN3C(=O)NC4(CCCCC4)C3=O)c2C)no1	-1.4	0.9	-6.5	0.5	49.7	6.5
CCCCN(CC)CCNS(=O)(=O)c1ccc2c(c1)oc(=O)n2C	-5.7	1	-1.8	1	2.2	0.1
CCC(C)Oc1nc2ccccc2nc1NS(=O)(=O)c1ccccc1 (centres undefined)	31.3*	1	-5.1	1.1	-14.4	1.3
Cc1n[nH]c(C)c1S(=O)(=O)N1CCCC(C(=O)N2CCc3ccccc32)C1 (centres undefined)	-4.5	0.6	4.5	0.4	62.2*	39.3
CC(C)c1ccc(NC(=O)CCNS(=O)(=O)c2cccc3nsnc23)cc1	5.8	0.5	-8.5	0.9	11.4	45.6
c1ccc(-c2cn3nc4c(nc3n2)CCCC4)cc1	19.8	0.7	14.8	0.2	80.8*	28.7
Cc1csc(Sc2ccc([N+](=O)[O-])cc2C(=O)OCC(=O)NC(=O)NC(C)(C)C)n1	6.9	0.3	1.9	0.8	18.8	72.1*
CC(C)CCOc1ccc(C(=O)O)cc1	6.5	0.2	1.7	0.2	82.7*	82.7*
Cc1ccc(CSCCNC(=O)/C=C/c2ccccc2Cl)cc1	5.8	0.9	-7.8	1	4.2	7.6
O=C1c2ccccc2C(=O)N1Cc1ccc2c(c1)OCO2	8.4	1.4	-2.5	0.5	53.5*	-38.7
C=CCSC1=N/C(=C\c2ccc(C)o2)C(=O)S1	-3.8	0.5	-1.7	0.2	82.0*	49.9
CC(C)C1C(C#N)=C(N)Oc2n[nH]c(-c3ccccc3)c21 (centres undefined)	4.7	/	3.6	/	/	/
SMILES	PostGolgi ctrl	CYP2C9 act	PostGolgi yeast	CYP2C19 act	CYP2C19 inh	CYP2C9 inhib
CCCOC(=O)C1=C(C)NC2=C(C(=O)CCC2)C1c1cccc(OC)c1OC (centres undefined)	3.4	0.8	12.5	0.2	77.8*	20.5
COc1ccccc1-c1cc(C(=O)NCc2ccc(Cl)cc2)no1	5.7	3.2*	7.6	0.7	28.7	-220.5
COc1ccccc1CNC(=O)c1cccc(N(C)C)c1	5.3	2.3*	3.0	0.7	32.4	-132.5
CCCCNC(=O)COC(=O)c1cc(S(=O)(=O)N2CCCCCC2)ccc1OC	6.6	0.5	-1.5	0.4	55.4*	47.8
CC1CCCCC1NC(=O)CSc1nc2ccccc2c(=O)n1Cc1ccco1 (centres undefined)	/	1	/	0.9	13.5	4.5
CNC(=O)C1CC(=O)N(Cc2ccc3c(c2)OCO3)C(=Nc2ccc(OC)cc2)S1 (centres undefined)	3.9	0.7	-5.0	0.4	56.1*	34.8
O=S(=O)(NCCc1ccncc1)c1ccc(S(=O)(=O)N2CCCCCC2)cc1	3.6	0.1	-0.5	0	98.7*	92.5*
CC1(C)C(=O)OC(C(=O)c2ccccc2)C(C)(C)C1=O (centres undefined)	7.2	0.4	-0.6	0.1	91.3*	58.3*
COc1ccc(CNC(=O)c2cc3c(s2)CS(=O)C3)cc1 (centres undefined)	4.6	0.5	15.5	0.3	70.6*	53.6*
CN(CC(=O)Nc1ccc(F)c(F)c1)S(=O)(=O)c1cccc2nsnc12	-1.5	0.3	3.0	0.6	38.7	70.0*
Cc1cc(Oc2ccccc2)nc(-c2ccccc2)n1	0.3	0.8	-10.2	0.8	17.9	16.4
CCOC(=O)c1ccc2ncc(C(=O)OCC)c(NCc3ccco3)c2c1	7.7	0.4	10.0	0.6	45.0	55.7*
C=CCN1C(=O)CSC1=Nc1ccc(O)cc1	1.7	1.3	-2.4	1.1	-9.4	-32.3
CCOc1ncccc1C(=O)OCc1nnc(-c2ccccc2)o1	5.6	0.7	2.6	0.2	84.0*	28.2
Cc1ccc(CCSCC(=O)O)cn1	1.5	1	-5.5	1.1	-6.6	-4.6
Cc1cccc(N(Cc2ccccc2F)S(C)(=O)=O)c1	6.9	0.7	-1.9	0.5	51.7*	25.2
O=C(Cn1c(NCCCO)nc2ccccc21)c1cccc(Br)c1	3.0	0.2	0.8	0.2	75.7*	81.7*
O=C(Nc1c2c(nn1-c1ccc(F)cc1)CS(=O)(=O)C2)C12CC3CC(CC(C3)C1)C2	8.8	0.9	4.8	0.9	13.5	12.6
Cc1nc2cc(C(F)(F)F)ccc2n1C1CCN(CC(=O)NC(C)(C)C)CC1	4.0	0.9	14.3	0.7	32.8	12.4
COc1ccc(N=C2NC(=O)S/C2=C\c2ccc(N(C)C)cc2)cc1	13.9	0.1	-4.8	0.8	15.3	94.5*
CCS(=O)(=O)N1CCN(C(=O)c2cccnc2)CC1	-1.6	1	2.3	1	2.5	-3.4
CCc1nnc(NC(=O)COC(=O)CN2C(=O)c3ccccc3C2=O)s1	9.8	1	4.7	1	-4.0	-3.8
Cc1cc(C)n(-c2nc(-c3ccc(Cl)cc3)cs2)n1	-2.8	1	6.1	0.7	33.1	2.6
